Source: PubChem BioAssay AID624483 (NMMLSC, 2012)
About 11,000 (3.1%) of roughly 360,000 compounds were called active. Roughly 2% stayed inconclusive and do not appear here. No stated cut-off is given here; in the data, active means fluorescence intensity above about 16000; inconclusive means no clear call, values can overlap the other calls; inactive means below that. This excerpt belongs to a sample that is enriched for actives.

Test: compound fluorescence in toxin protease inhibitor counterscreen, primary screen, artefact control for toxin protease inhibitor project, biochemical, multiplex microsphere, HTS (AID 624483)
Conditions: compound autofluorescence counterscreen, microsphere flow cytometry; stronger effect = higher value

Compound	fluorescence intensity
CC(C)(CCl)C(=O)Nc1ccc(Sc2ccc(F)cc2)cc1	20700 (active)
COc1ccc(NC(=O)CSc2nnc(-c3cccs3)n2Cc2ccco2)cc1OC	10300 (inactive)
Cc1ccccc1C(=O)NNC(=O)CN1C(=O)c2ccccc2C1=O	2780 (inactive)
Cc1ccccc1S(=O)(=O)NC(=O)C1(C)CCN1C(=O)C1(c2ccc(Cl)cc2)CC1 (centres undefined)	4140 (inactive)
O=C(CNS(=O)(=O)c1ccccc1)N1CCN(C(=O)c2ccco2)CC1	5790 (inactive)
CC1(C(=O)NS(=O)(=O)c2cccc(F)c2)CCN1C(=O)Cc1ccc(Cl)cc1Cl (centres undefined)	3750 (inactive)
C#CCNC(=O)C[C@@H]1C[C@@]2(C(=O)OCC)CCCC=C2N(Cc2ccco2)C1=O	4250 (inactive)
Cc1nc2c(OCc3ccc(Cl)cc3Cl)cccn2c1N(C)CC1CC1	3540 (inactive)
COC(=O)c1ccc(COC(=O)c2c(C)nn(Cc3ccccc3Cl)c2Cl)o1	10900 (inactive)
COc1ccc(C(=O)CC(=O)c2ccc(C)cc2)c(O)c1	4090 (inactive)
C#CCN(C[C@H]1[C@H](OC(=O)NC2CCCC2)[C@H](OC(=O)NC2CCCC2)C[C@H]2C(=O)N(c3ccccc3)C(=O)[C@@H]12)S(=O)(=O)c1ccc(C)cc1	3750 (inactive)
COC(=O)[C@@]1(Cc2ccc(F)cc2)[C@H]2c3cc(C(=O)N4CCCC4)n(Cc4ccc(OC(F)(F)F)cc4)c3C[C@H]2CN1C(=O)c1ccccc1	4360 (inactive)
O=C1c2cccc3c([N+](=O)[O-])ccc(c23)C(=O)N1CC1CCCO1 (centres undefined)	3530 (inactive)
COC(=O)c1ccc2c(c1)S(=O)(=O)NC2C (centres undefined)	5730 (inactive)
O=C(NN=Cc1ccccc1O)C(=O)NN=Cc1ccccc1O	3880 (inactive)
O=C(Nc1cccc(OCC(=O)N2CCOCC2)c1)C1CCCCC1	23600 (active)
c1ccc2cc3[nH]c(CN4CCCCC4)nc3cc2c1	5430 (inactive)
O=C(CSc1nnc(-c2ccncc2)n1-c1ccc(Cl)cc1)Nc1ccc(C(=O)O)cc1	3940 (inactive)
CC(=O)N(c1ccc2oc(=O)sc2c1)S(=O)(=O)c1ccc(C)cc1	3830 (inactive)
CC(=O)c1c(C)n([O-])c2ccccc2[n+]1=O	23100 (active)

Compound	fluorescence intensity
O=C(O)CCSc1nnc(-c2ccccc2)n1-c1ccccc1	22100 (active)
Cc1ccccc1C(=O)Nc1ccccc1NC(=O)c1ccccc1C	3760 (inactive)
C=C(C)Cn1c(N2CCN(CC)CC2)nc2c1c(=O)[nH]c(=O)n2C	4600 (inactive)
C/C(=N/NC(=O)c1ccn(C)n1)c1ccncc1	4250 (inactive)
O=Cc1c(NCCCN2CCCC2=O)c2ccccc2[nH]c1=O	3940 (inactive)
CC1CCC(NC(=O)c2ccc(N3CCCC3=O)cc2)CC1 (centres undefined)	21800 (active)
Cc1ccccc1C1CC(c2cccs2)=NN1S(C)(=O)=O (centres undefined)	6430 (inactive)
CC1(C)CC(=O)C=C(NCc2ccncc2)C1	16700 (active)
Cc1cc(C)cc(OCc2nnc(SCC(=O)OC3CCCCC3)o2)c1	19000 (active)
COc1ccc(-c2nnn(Cc3nc(N)nc(N4CCCCC4)n3)n2)cc1	4610 (inactive)
CC(=O)Nc1cccc(Nc2ccc(C#N)cc2)c1	6880 (inactive)
Nc1nc(CSc2nnnn2-c2ccccc2)nc(Nc2ccccc2)n1	4030 (inactive)
CCCNC(=O)CN(Cc1ccccc1F)S(=O)(=O)c1ccc(C)cc1	21400 (active)
COc1ccc(NC2=CC(=S)NC(C)(C)C2)cc1	26300 (active)
COc1ccc(S(=O)(=O)N2CCC(C(=O)N3CCOCC3)CC2)cc1OC	8730 (inactive)
COc1ccc2cc(C(=O)NCC3CCCO3)[nH]c2c1 (centres undefined)	3630 (inactive)
CN(C)CCNC(=O)c1cccc(-c2cnc3c(NC=O)cc(-c4cccc(C(F)(F)F)c4)cn23)c1	3700 (inactive)
Cc1cc(Br)cn2c(Cc3ccccc3C(F)(F)F)c(-c3ccc(Cl)cc3)nc12	5850 (inactive)
COc1cccc(C(=O)NC(=O)Nc2nc(C)cc(C(F)(F)F)n2)c1	4900 (inactive)
C=CC[C@@H](Cc1ccc(F)cc1)C(=O)OC[C@H]1CCCN1C(=O)[C@H](CC=C)CC(=O)N(CCO)Cc1ccccc1	3800 (inactive)

Compound	fluorescence intensity
CCc1nc2ccc(C(=O)NC3CCN(Cc4ccccc4)CC3)cn2c1N(CC)CCOC	3640 (inactive)
COc1ccc(N(CCC#N)S(=O)(=O)c2ccc(Cl)cc2)cc1	19700 (active)
COc1ccc(-c2cnc3c(c2)C(=O)N([C@H](C)CO)C[C@@H](C)[C@H](CN(C)Cc2ccccc2)O3)cc1	3700 (inactive)
Cc1nc(-c2ccccc2)cn2c1nc1ccccc12	2360 (inactive)
O=C(c1cc(C2CCCCN2S(=O)(=O)c2ccccc2)on1)N1CCOCC1 (centres undefined)	3020 (inactive)
O=C(NCc1cccnc1)c1ccccc1NC(=O)c1c(F)cccc1F	5910 (inactive)
CN(C)c1ccc(C(CC(=O)O)C(=O)O)cc1 (centres undefined)	1950 (inactive)
Cn1cnnc1Sc1ccc(S(C)(=O)=O)cc1[N+](=O)[O-]	3290 (inactive)
NCCCNC(=S)NCCCN(Cc1ccc(Cl)cc1)c1ccc(Br)cn1	3820 (inactive)
CCOC(=O)c1sc(NC(=O)c2sc(C)nc2C)nc1C	3060 (inactive)
Nc1c(N(Cc2ccco2)C(=O)c2cccc(F)c2)c(=O)[nH]c(=O)n1Cc1ccccc1	6060 (inactive)
COC(=O)C1(C(=O)OC)C/C=C\CN(S(=O)(=O)c2ccccc2[N+](=O)[O-])CCC1	5420 (inactive)
O=C(CSc1ccc(-c2ccccc2)nn1)NCC1CCCO1 (centres undefined)	3400 (inactive)
CC(C)NC(=O)N1Cc2cc(C(=O)NCC(F)(F)F)nc(-c3cccc(-c4cc5ccccc5o4)c3)c2[C@@H]1CCO	6410 (inactive)
COC(=O)Cc1cc(=O)oc2c(C)c(O)ccc12	19200 (active)
CCOC(=O)C1CCN(C(=O)Nc2cccc(OC)c2)CC1	3130 (inactive)
CCNC(=O)C1(C)CCCN(C(=O)c2ccc3ccccc3n2)C1 (centres undefined)	2790 (inactive)
COc1ccc2ccccc2c1CNCc1ccccn1	22000 (active)
CC1(C(=O)O)CCN1C(=O)/C=C/c1ccccc1 (centres undefined)	3910 (inactive)
